Measured values: PubChem BioAssay (EPA / NIEHS)
Activity calls are given as the source filed them. The calls were made as follows: active = hit-call score of the fitted dose curve at least 0.9, where 1 is the maximum; inactive = score below 0.9.

Experiments:
[1] = read-out: Basic fibroblast growth factor (bFGF), FGF2 (gene 2247); assay: BSK_MyoF_bFGF: BioMAP Diversity Plus: MyoF Assay for Basic fibroblast growth factor (bFGF) Biomarker Activity (AID 2284246); details: primary human lung fibroblasts
Method in brief: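 Human lung fibroblast cultures were dosed and measured 24 h later in 96-well format. bFGF biomarker levels quantified by ELISA, with activity fitted in the positive direction against DMSO.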

[2] = read-out: Monokine induced gamma interferon (MIG), CXCL9 (gene 4283); assay: BSK_KF3CT_MIG: BioMAP Diversity Plus: KF3CT Assay for Monokine induced gamma interferon (MIG) Biomarker Activity (AID 2284248); details: primary human keratinocytes with fibroblasts
Method in brief: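 Human keratinocyte plus foreskin fibroblast primary co-culture dosed with test chemical for 24 h; MIG level measured by ELISA and fitted in the positive direction against DMSO as baseline.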

[3] = read-out: Vascular cell adhesion molecule 1 (VCAM1), VCAM1 (gene 7412); assay: BSK_BF4T_VCAM1: BioMAP Diversity Plus: BF4T Assay for Vascular cell adhesion molecule 1 (VCAM1) Biomarker Activity (AID 2284249); details: primary human bronchial epithelial cells with fibroblasts
Method in brief: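 Human bronchial epithelial cell and dermal fibroblast co-culture exposed 24 h. VCAM-1 measured by ELISA; parallel SRB total-protein staining for cytotoxicity. Fitted in positive direction relative to DMSO.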

[4] = read-out: Plasminogen activator inhibitor-1 (PAI1), SERPINE1 (gene 5054); assay: BSK_KF3CT_PAI1: BioMAP Diversity Plus: KF3CT Assay for Plasminogen activator inhibitor-1 (PAI1) Biomarker Activity (AID 2284252); details: primary human keratinocytes with fibroblasts
Method in brief: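 Human keratinocyte/foreskin fibroblast co-culture dosed for 24 h; PAI-1 measured by ELISA, fitted in positive direction against DMSO baseline. Parallel SRB total-protein staining (0.1% SRB, 560 nm) assesses overt cytotoxicity.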

[5] = read-out: Monocyte Chemoattractant Protein-1 (MCP1), CCL2 (gene 6347); assay: BSK_IMphg_MCP1: BioMAP Diversity Plus: IMphg Assay for Monocyte Chemoattractant Protein-1 (MCP1) Biomarker Activity (AID 2284253); details: primary human endothelial cells with macrophages
Method in brief: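 Human venular endothelial cells co-cultured with macrophages; MCP-1 measured by ELISA 24 hours post-dose and fitted against DMSO. Cytotoxicity monitored by SRB total-protein staining in parallel cultures.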

[6] = read-out: Macrophage Inflammatory Protein-1 Alpha (MIP1a), CCL3 (gene 6348); assay: BSK_IMphg_MIP1a: BioMAP Diversity Plus: IMphg Assay for Macrophage Inflammatory Protein-1 Alpha (MIP1a) Biomarker Activity (AID 2284255); details: primary human endothelial cells with macrophages
Method in brief: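 Co-culture of human venular endothelial cells and macrophages exposed to compounds for 24 h; MIP-1a measured by ELISA relative to DMSO. Cytotoxicity assessed in parallel cultures by sulforhodamine B total-protein staining at 560 nm.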

[7] = read-out: Plasminogen activator inhibitor-1 (PAI1), SERPINE1 (gene 5054); assay: BSK_MyoF_PAI1: BioMAP Diversity Plus: MyoF Assay for Plasminogen activator inhibitor-1 (PAI1) Biomarker Activity (AID 2284256); details: primary human lung fibroblasts
Method in brief: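 ELISA read-out of PAI-1 from primary human lung fibroblast cultures 24 h after dosing; gain-of-signal fit versus DMSO control.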

[8] = read-out: CD69, CD69 (gene 969); assay: BSK_IMphg_CD69: BioMAP Diversity Plus: IMphg Assay for CD69 Biomarker Activity (AID 2284257); details: primary human endothelial cells with macrophages
Method in brief: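 Human venular endothelial cells co-cultured with macrophages; CD69 quantified by ELISA 24 h after compound addition. Activity fitted in the positive direction relative to DMSO baseline; cytotoxicity tracked in parallel cultures via SRB total-protein staining.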

[9] = read-out: Eotaxin 3, CCL26 (gene 10344); assay: BSK_BF4T_Eotaxin3: BioMAP Diversity Plus: BF4T Assay for Eotaxin 3 Biomarker Activity (AID 2284258); details: primary human bronchial epithelial cells with fibroblasts
Method in brief: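 Co-culture of human bronchial epithelial cells and dermal fibroblasts, exposed to chemicals for 24 h versus DMSO. Eotaxin-3 quantified by ELISA; cytotoxicity checked in parallel cultures by sulforhodamine B total-protein staining.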

[10] = read-out: Monocyte Chemoattractant Protein-1 (MCP1), CCL2 (gene 6347); assay: BSK_BF4T_MCP1: BioMAP Diversity Plus: BF4T Assay for Monocyte Chemoattractant Protein-1 (MCP1) Biomarker Activity (AID 2284259); details: primary human bronchial epithelial cells with fibroblasts
Method in brief: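 Co-culture of bronchial epithelial cells and dermal fibroblasts dosed with chemical; MCP-1 measured by ELISA 24 h later. Activity fitted in positive direction versus DMSO; cytotoxicity checked by SRB staining in parallel cultures.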

[11] = read-out: Intercellular Adhesion Molecule 1 (ICAM1), ICAM1 (gene 3383); assay: BSK_BF4T_ICAM1: BioMAP Diversity Plus: BF4T Assay for Intercellular Adhesion Molecule 1 (ICAM1) Biomarker Activity (AID 2284260); details: primary human bronchial epithelial cells with fibroblasts
Method in brief: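 Co-culture of human bronchial epithelial cells and dermal fibroblasts exposed 24 h to chemical; cell-surface ICAM-1 quantified by ELISA. Parallel SRB total-protein staining assessed cytotoxicity; activity fitted relative to DMSO.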

[12] = read-out: Interleukin-8 (IL8), CXCL8 (gene 3576); assay: BSK_MyoF_IL8: BioMAP Diversity Plus: MyoF Assay for Interleukin-8 (IL8) Biomarker Activity (AID 2284261); details: primary human lung fibroblasts
Method in brief: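 ELISA read-out of IL-8 from primary human lung fibroblasts, 24 h post-dose; positive-direction curve fitting relative to DMSO vehicle baseline.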

[13] = read-out: CD90, THY1 (gene 7070); assay: BSK_BF4T_CD90: BioMAP Diversity Plus: BF4T Assay for CD90 Biomarker Activity (AID 2284262); details: primary human bronchial epithelial cells with fibroblasts
Method in brief: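 Co-culture of human bronchial epithelial cells and dermal fibroblasts, 24 h compound exposure. Cell-surface CD90 measured by ELISA relative to DMSO; parallel SRB total-protein staining for cytotoxicity.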

[14] = read-out: Interleukin-8 (IL8), CXCL8 (gene 3576); assay: BSK_BF4T_IL8: BioMAP Diversity Plus: BF4T Assay for Interleukin-8 (IL8) Biomarker Activity (AID 2284263); details: primary human bronchial epithelial cells with fibroblasts
Method in brief: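 Human bronchial epithelial cells with dermal fibroblasts co-culture; IL-8 measured by ELISA 24 hours after dosing, fitted vs DMSO. Cytotoxicity tracked in parallel cultures by SRB total-protein staining.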

[15] = read-out: Interleukin-1 alpha (IL1a), IL1A (gene 3552); assay: BSK_BF4T_IL1a: BioMAP Diversity Plus: BF4T Assay for Interleukin-1 alpha (IL1a) Biomarker Activity (AID 2284264); details: primary human bronchial epithelial cells with fibroblasts
Method in brief: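 Human bronchial epithelial cells co-cultured with dermal fibroblasts, dosed and read at 24 h. Secreted/surface IL-1α quantified by ELISA; gain-of-signal fitted relative to DMSO baseline. Parallel SRB total-protein staining tracked cytotoxicity.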

[16] = read-out: Decorin, DCN (gene 1634); assay: BSK_MyoF_Decorin: BioMAP Diversity Plus: MyoF Assay for Decorin Biomarker Activity (AID 2284265); details: primary human lung fibroblasts
Method in brief: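 Human lung fibroblasts in the MyoF system were exposed to compound for 24 h, after which decorin was quantified by ELISA. Activity was fitted in the positive direction relative to DMSO negative control.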

[17] = read-out: KRT18 (gene 3875); assay: BSK_BF4T_Keratin818: BioMAP Diversity Plus: BF4T Assay for Keratin 818 Biomarker Activity (AID 2284266); details: primary human bronchial epithelial cells with fibroblasts
Method in brief: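 Co-culture of human bronchial epithelial cells and dermal fibroblasts, chemical exposure 24 h. Keratin 8/18 measured by ELISA; positive-direction fit vs DMSO. SRB total protein run in parallel cultures for cytotoxicity.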

[18] = BSK_MyoF_SRB: Viability Assessment in the BioMAP Diversity Plus: MyoF Assay (AID 2284267); details: primary human lung fibroblasts;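 also: total protein by SRB absorbance in parallel cultures as cytotoxicity measure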
Method in brief: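 Human lung fibroblasts, 24 h after chemical dosing; total protein measured by 0.1% sulforhodamine B staining after 10% TCA fixation, read at 560 nm, fitted relative to DMSO baseline.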

[19] = read-out: Matrix Metallopeptidase 1 (MMP1), MMP1 (gene 4312); assay: BSK_MyoF_MMP1: BioMAP Diversity Plus: MyoF Assay for Matrix Metallopeptidase 1 (MMP1) Biomarker Activity (AID 2284268); details: primary human lung fibroblasts
Method in brief: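 ELISA readout of MMP1 in primary human lung fibroblast cultures, 24 h post-dosing. Gain of signal versus DMSO vehicle control defines activity. Parallel SRB staining (0.1% after 10% TCA fixation, 560 nm) flags overt cytotoxicity.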

[20] = read-out: TIMP metallopeptidase inhibitor 1 (TIMP1), TIMP1 (gene 7076); assay: BSK_MyoF_TIMP1: BioMAP Diversity Plus: MyoF Assay for TIMP metallopeptidase inhibitor 1 (TIMP1) Biomarker Activity (AID 2284269); details: primary human lung fibroblasts
Method in brief: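 Primary human lung fibroblasts, MyoF multiplex system; chemical exposure 24 h; TIMP-1 by ELISA; positive fitting direction vs DMSO control.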

Measured: AC50

O=S(=O)(O)C(F)(F)C(F)(F)OC(F)(F)C(F)(F)F
inactive: [1] | [2] | [3] | [4] | [5] | [6] | [7] | [8] | [9] | [10] | [11] | [12] | [13] | [14] | [15] | [16] | [17] | [18] | [19] | [20]

C=C1CC/C=C(\C)CC[C@@H]2[C@@H]1CC2(C)C
inactive: [12]
active: [1] 34.7 µM | [7] 20 µM | [16] 31 µM | [18] 28.8 µM | [19] 9.66 µM | [20] 34.6 µM

CCOC(=O)C=Cc1ccccc1
inactive: [1] | [7] | [12] | [16] | [18] | [19] | [20]

CCC(=O)OCC=Cc1ccccc1
inactive: [1] | [7] | [12] | [16] | [18] | [19] | [20]

CCn1cc(C(=O)O)c(=O)c2ccc(C)nc21
inactive: [2] | [4]

CC1=CC(C)C(C=O)C(C)C1 (configuration not stated) (tested in a mixture with another compound)
inactive: [1] | [7] | [12] | [16] | [18] | [19] | [20]

C=C(C)C(=O)OCCC(F)(F)C(F)(F)C(F)(F)C(F)(F)C(F)(F)C(F)(F)C(F)(F)C(F)(F)F
inactive: [1] | [2] | [3] | [4] | [5] | [6] | [7] | [8] | [9] | [10] | [11] | [12] | [13] | [14] | [15] | [16] | [17] | [18] | [19] | [20]

CC=CC(=O)C1=C(C)C=CCC1(C)C
inactive: [1] | [7] | [12] | [16] | [18] | [19] | [20]
